Test results taken from ChEMBL document CHEMBL3433997, “St. Jude Leishmania screening dataset” (2016).

Biological target: Solute carrier family 2, facilitated glucose transporter member 1 (Homo sapiens) (UniProt P11166)
Test: ST_JUDE_LEISH: Cytotoxicity at 2uM final concentration against transgenic Leishmania Mexicana promastigotes LmGLUT1 that are glucose transport deficient and complemented with the human glucose transporter GLUT1. Activity is measured by DNA content using SYBR green in vitro
Format: functional

Solute carrier family 2, facilitated glucose transporter member 1 (Homo sapiens), sequence (P11166 whole entry): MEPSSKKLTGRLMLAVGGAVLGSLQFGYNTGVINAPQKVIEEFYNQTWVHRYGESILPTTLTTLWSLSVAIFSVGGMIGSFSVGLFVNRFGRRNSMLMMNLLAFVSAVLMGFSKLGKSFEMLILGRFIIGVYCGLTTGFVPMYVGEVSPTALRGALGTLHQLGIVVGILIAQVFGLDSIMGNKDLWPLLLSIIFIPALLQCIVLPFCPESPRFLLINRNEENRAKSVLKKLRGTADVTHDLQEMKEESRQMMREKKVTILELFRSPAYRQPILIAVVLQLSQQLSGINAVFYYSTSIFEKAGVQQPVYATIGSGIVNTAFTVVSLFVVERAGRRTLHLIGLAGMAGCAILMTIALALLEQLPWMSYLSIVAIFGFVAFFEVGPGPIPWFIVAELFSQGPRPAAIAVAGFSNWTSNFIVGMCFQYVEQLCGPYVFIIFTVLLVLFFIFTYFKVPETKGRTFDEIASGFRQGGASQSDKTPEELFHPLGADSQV

Point of comparison: `COc1ccc2ncc(Cl)c(CCN3CCC(NCc4ccc5c(n4)NC(=O)CS5)CC3)c2c1`, inhibition 7.16%. Against it:
- CCN(CC)c1ccc(C(c2ccc(N(CC)CC)cc2)c2cccc([N+](=O)[O-])c2)cc1 — higher, 15.2%
- COC(=O)c1cc2cccc(NC[C@@H](C)NC[C@H](O)c3cccc(Cl)c3)c2[nH]1 — lower, -0.1%
- COc1ccc2nc3cc(Cl)ccc3c(Nc3ccc(Sc4ccc(Nc5c6ccc(Cl)cc6nc6ccc(OC)cc56)cc4)cc3)c2c1 — lower, 3.47%
- COCC(=O)N(Cc1ccccc1-c1cccc(CNCc2ccc3c(c2)OCO3)c1)C1CCN(Cc2ccccc2)CC1 — lower, 0.4%
- O=C(Nc1cc(F)cc(F)c1)N1CCOC(CCN2CCC3(CCc4ccccc43)CC2)(c2ccc(Cl)c(Cl)c2)C1 (centres undefined) — lower, 3.28%
- CC(C)[C@H](NC(=O)c1c(CN2CCC(N3CCCCC3)CC2)c(-c2ccccc2)nc2cc(O)ccc12)c1ccccc1 — lower, 2.26%
- CON(CCCN(C)C)C(=N)N — lower, 0.55%
- COc1cccc2cc(C(=O)N[C@@H](CC(C)C)C(=O)N[C@H](/C=N/NC(=O)c3ccccc3)Cc3c[nH]cn3)oc12 — lower, 2.75%
- OC(CN1c2ccccc2Sc2ccccc21)CN(C1CCCCC1)C1CCCCC1 (centres undefined) — lower, 6.08%
- CC(C)(C)c1ccc(CNC(=O)c2ccc(-c3nc4cc(C(C)(C)C)ccc4[nH]3)cc2)cc1 — lower, 4.41%
- CSCCCN1CCC(O)(c2ccc3oc(C(=O)Nc4ccc5sc(C)nc5c4)cc3c2)CC1 — higher, 23.3%
- Brc1ccc(Nc2ccnc3cc(-c4nccs4)ccc23)cc1Oc1ccnc2cc(-c3nccs3)ccc12 — lower, 1.77%
- Cc1c(NC(=O)COc2ccc(Cl)cc2C(=O)c2cc(F)cc(C(F)(F)F)c2)ccc2ncsc12 — higher, 9.85%
